The values that follow come from PubChem BioAssay AID488835 (Broad Institute, 2010).

In all, about 1,400 compounds went through this assay and about 140 (10%) were called active. Not all results are given here. Results with a measured potency or affinity are listed apart. A number with no mark means an inactive call.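 The calls were made as follows: active = Half-maximal inhibitory dose from the fit at or below ten times the top valid tested dose; inconclusive = Invalid fit, or flat curve showing 30 to 70% inhibition; inactive = the rest.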

This experiment deals with Lysine-specific demethylase 4C (Homo sapiens) (UniProt Q9H3R0). Put plainly: inhibition of JMJD2C H3K9me3 demethylation – biochemical, DELFIA europium, cherry-picked samples, dose response (AID 488835).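 Also: signal is the H3K9me2 demethylation product detected by a dimethyl-specific antibody.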 The conditions noted are these: GST-JMJD2C(1-420); series mostly up to 6 µM; activity change, negative = inhibition: at the top concentration.
Sequence of Lysine-specific demethylase 4C (Homo sapiens) (Q9H3R0 1-420 limits assumed): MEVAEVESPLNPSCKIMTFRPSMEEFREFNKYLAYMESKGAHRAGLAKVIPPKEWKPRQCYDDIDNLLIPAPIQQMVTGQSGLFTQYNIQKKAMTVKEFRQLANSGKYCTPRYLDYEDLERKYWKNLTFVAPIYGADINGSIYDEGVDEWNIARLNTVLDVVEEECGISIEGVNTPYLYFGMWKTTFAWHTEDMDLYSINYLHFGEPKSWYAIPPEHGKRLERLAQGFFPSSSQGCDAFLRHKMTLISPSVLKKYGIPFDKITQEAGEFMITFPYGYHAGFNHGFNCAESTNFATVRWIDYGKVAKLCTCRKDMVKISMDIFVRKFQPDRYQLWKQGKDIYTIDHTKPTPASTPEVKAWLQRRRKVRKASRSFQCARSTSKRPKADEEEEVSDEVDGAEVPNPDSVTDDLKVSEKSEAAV
With `COc1ccc(NC(NC(=O)c2cccnc2)C(Cl)(Cl)Cl)cc1` (centres undefined), the “activity change, negative = inhibition” value was 0.574%.

For `CCCC(=O)Nc1nn(C)c2nc3c(C)cccc3cc12`, the “activity change, negative = inhibition” value is -4.26%.

Turning to `O=C(COc1ccc(NC(=O)c2ccccc2)cc1)c1ccccc1`, the “activity change, negative = inhibition” value is 2.44%.

As to `C[C@@H]1CC[C@]2(C(=O)O[C@@H]3O[C@H](CO)[C@@H](O)[C@H](O)[C@H]3O)CC[C@]3(C)C(=CCC4[C@@]5(C)C[C@@H](O)[C@H](O)[C@@](C)(C(=O)O[C@@H]6[C@H](O)C[C@@]7(C)C(CC[C@]8(C)C7CC=C7[C@H]9[C@](C(=O)O[C@@H]%10O[C@H](CO)[C@@H](O)[C@H](O)[C@H]%10O)(CC[C@@H](C)[C@@]9(C)O)CC[C@]78C)[C@@]6(CO)C(=O)O)C5CC[C@]43C)[C@@H]2[C@]1(C)O` (some centres undefined), the “activity change, negative = inhibition” value is 8%.

For `Cc1cccc(C(=O)NCC(c2ccco2)N2CCc3ccccc32)c1` (centres undefined), the “activity change, negative = inhibition” value is 4.14%.

For the compound `COc1ccc(Nc2ncnc3sc(-c4ccccc4)cc23)cc1OC`, the “activity change, negative = inhibition” value was 0.937%.

For the compound `COc1ccccc1Cc1nnc(NC(=O)C2CCN(C(=O)c3ccco3)CC2)s1`, the “activity change, negative = inhibition” value was 3.52%.

With `CCN(C[C@H]1N[C@@](C)(C(=O)OC)[C@H]2C(=O)N(C)C(=O)[C@@H]12)C(=O)Nc1ccc(C)cc1`, the “activity change, negative = inhibition” value was 0.134%.

On to `CCCCN(CC)S(=O)(=O)c1ccc(C(=O)Nc2nnc(COC)o2)cc1`, for which the “activity change, negative = inhibition” value was 3.36%.

With `O=C(NCc1cccc(Cl)c1)c1ccc2c(c1)OCO2`, the “activity change, negative = inhibition” value is 2.71%.

Consider `Cc1cc(C)nc(NC(N)=NC(C)c2ccccc2)n1` (centres undefined), for which the “activity change, negative = inhibition” value was -7.76%.

Regarding `CCn1c(O)c(N=NC2=NC(=O)CS2)c2ccccc21`, the “activity change, negative = inhibition” value was 0.856%.

As for `O=C(CCSCc1ccccc1F)NCCc1ccccc1`, the “activity change, negative = inhibition” value is 9.82%.

With `Cc1noc(C)c1S(=O)(=O)N(C)C[C@H]1Oc2c(NC(=O)Nc3ccc(C(F)(F)F)cc3)cccc2C(=O)N([C@H](C)CO)C[C@@H]1C`, the “activity change, negative = inhibition” value is -5.65%.

`Cc1ccc(C(=O)N2CCN(c3ccc(Cl)cc3)CC2)cc1`: the “activity change, negative = inhibition” value was 1.79%.

Take `COc1cccc(NC(=O)CCN2C(=O)C3CC=CCC3C2=O)c1` (centres undefined): the “activity change, negative = inhibition” value was -8.52%.

As for `NC(=O)Cn1nc([N+](=O)[O-])nc1Oc1ccccc1F`, the “activity change, negative = inhibition” value is -7.81%.

Turning to `S=C(NCc1ccco1)Nc1cccc(Cl)c1`, the “activity change, negative = inhibition” value was -6.24%.

`O=C(NCc1ccccc1)c1ccc2c(c1)OCCO2`: the “activity change, negative = inhibition” value is 1.89%.

As to `Cc1noc(C)c1NC(=O)Nc1cccc2c1O[C@H](CN(C)C(=O)Nc1ccc3c(c1)OCO3)[C@@H](C)CN([C@H](C)CO)C2=O`, the “activity change, negative = inhibition” value is 12.1%.

On to `Cc1[nH]n(-c2ccccc2)c(=O)c1N=Nc1nccs1`, for which the “activity change, negative = inhibition” value is -6.11%.

As to `CCOC(=O)N1CCc2c(sc3nc4n(c(=O)c23)N=C(C)CS4)C1`, the “activity change, negative = inhibition” value is -0.154%.

For the compound `COc1ccc(CN(Cc2nc3ccccc3c(=O)[nH]2)C(=O)NC2CCCCC2)cc1`, the “activity change, negative = inhibition” value is -0.777%.

Consider `NC(=O)C1CCN(C(=O)c2ccc(Oc3cc(Cl)cc(Cl)c3)o2)CC1`, for which the “activity change, negative = inhibition” value was -2.91%.

For the compound `COc1ccccc1-n1cnnc1SCC(=O)Nc1ncc(Cl)cc1Cl`, the “activity change, negative = inhibition” value is -7.89% [at 1.6 µM].

As for `O=C(COC(=O)c1ccc(O)cc1)Nc1ccc(Cl)cc1`, the “activity change, negative = inhibition” value was 0.856%.

On to `COc1ccccc1NC(=O)COC(=O)/C=C/c1cccs1`, for which the “activity change, negative = inhibition” value is 6.16%.

For `COc1ccccc1NC(=O)c1cccs1`, the “activity change, negative = inhibition” value is -1.1% [at 1.6 µM].

`O=[N+]([O-])c1cc(Cl)ccc1Nc1ccccc1`: the “activity change, negative = inhibition” value was 2.42%.

Regarding `CC(=O)Nc1ccc(NC(=O)C2CCN(C(=O)c3cccs3)CC2)cc1`, the “activity change, negative = inhibition” value was -11.3%.

For `O=C(NCC1CCCO1)C(c1ccc(F)cc1)N(CCCN1CCOCC1)C(=O)c1ccc(-c2ccccc2)[nH]1` (centres undefined), the “activity change, negative = inhibition” value is 10.5%.

On to `COCCn1c(C(C)C)nc2sc3ccccc3c(=O)c2c1=O`, for which the “activity change, negative = inhibition” value is 5.81%.

`COC(=O)CNS(=O)(=O)c1ccc(C)cc1`: the “activity change, negative = inhibition” value is 2.24%.

Turning to `COC(=O)[C@]1(C)N[C@H](CN(C)C(=O)Nc2ccc(C)cc2)[C@@H]2C(=O)N(Cc3ccccc3)C(=O)[C@@H]21`, the “activity change, negative = inhibition” value was 3.23%.
